MEP2-GFP yeast = alters MEP2-GFP fluorescence in TOR pathway yeast screen; GFP response vs DMSO, % at 10 µM; 0.51% of 330,000 active; S. cerevisiae MEP2-GFP strain, flow cytometry GFP, 3 h; 100% = DMSO control level;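 active means GFP response versus DMSO above a set limit, roughly screen mean plus 3 SD, cut at about 180% in these data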;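 further: median GFP fluorescence of the barcode-gated MEP2-GFP cells per well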
Efflux pump inh = blocks antifungal efflux pumps in multiplex yeast assay. S. cerevisiae Candida pump triplex, Nile Red efflux. inhibition, % at 10 µM. 0.44% of 330,000 active;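 active means plate passing quality check with inhibition over a set limit, or well fluorescence over plate mean plus 4 SD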;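 further: Nile Red retained in pooled yeast measured as flow cytometry median fluorescence; 0% = buffer negative control and 100% = Enniatin B positive control; higher means more Nile Red kept so more efflux inhibition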
RPL19A-GFP yeast = yeast TOR pathway RPL19A-GFP modulation. S. cerevisiae RPL19A-GFP strain, flow cytometry, 3 h; hits give low values. percent response vs DMSO, % at 10 µM. 0.3% of 330,000 active. AID 2025;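 active means percent response vs DMSO below 50%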;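 further: median channel GFP fluorescence of the barcoded RPL19A-GFP strain; ratio of sample median GFP to plate DMSO average so 100% = DMSO; lower means less RPL19A-GFP as with rapamycin TOR inhibition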
AGP1-GFP MLPCN = yeast TOR pathway AGP1-GFP modulation; GFP response vs DMSO, % at 10 µM; S. cerevisiae AGP1-GFP multiplex flow cytometry, 3 h; GFP as percent of DMSO wells; 0.02% of 320,000 active; AID 2066;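 active means GFP response relative to DMSO above a set limit, near screen average plus 3 SD, cut at about 150% in these data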;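 further: median GFP channel fluorescence of the gated AGP1 strain per well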
CIT2-GFP yeast = yeast TOR pathway CIT2-GFP modulation | 0.065% of 320,000 active | GFP response vs DMSO, % at 10 µM | S. cerevisiae CIT2-GFP strain, flow cytometry, 3 h; 100 means same as DMSO wells;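 active means GFP response relative to DMSO above a set limit, near the screen mean plus 3 SD, cut at about 150% in these data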;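 further: ratio of well median GFP fluorescence to mean of DMSO wells on the plate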
LAP4-GFP MLPCN = modulators of TOR pathway LAP4-GFP in S. cerevisiae. S. cerevisiae LAP4-GFP multiplex, flow cytometry GFP, 3 h; median GFP as percent of DMSO wells. GFP response vs DMSO, % at 10 µM. 0.34% of 320,000 active;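 active means GFP response vs DMSO above a set limit, about the screen mean plus 3 SD, cut at about 150% in these data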
Cmpd fluor yeast = compound fluorescence in yeast efflux pump counter-screen | shares compounds with Efflux pump inh | S. cerevisiae AD/pABC3, flow cytometry | fluorescence ratio to DMSO, % at 10 µM | 4% of 1,700 active | AID 588517;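 active means fluorescence ratio to DMSO above its plate's cutoff, the plate mean ratio plus 5 SD, cut at about 210% in these data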;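 further: unstained yeast with no Nile Red so the signal is compound autofluorescence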
Mdr1 pump inh = Candida Mdr1 efflux pump inhibition. shares compounds with Efflux pump inh. S. cerevisiae AD/CaMDR1, Nile Red efflux, flow cytometry. inhibition, % at 10 µM. 1% of 1,700 active. AID 588518; in the data active means inhibition above about 26%;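 further: 0% = DMSO vehicle and 100% = reference inhibitor; higher means more Nile Red retained so more efflux inhibition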
CaCdr2 efflux inh = Candida Cdr2 efflux pump inhibition | 4% of 1,700 active | shares compounds with Efflux pump inh | Nile Red retention ratio vs DMSO, % at 10 µM | AID 588520 | S. cerevisiae AD/CaCDR2, Nile Red retention, flow cytometry; in the data active means Nile Red retention ratio vs DMSO above about 190%;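 further: higher ratio means more blocking of Cdr2 efflux of the dye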
CaCdr1 efflux inh = Candida Cdr1 efflux pump inhibition; inhibition, % at 10 µM; shares compounds with Efflux pump inh; AID 588522; S. cerevisiae AD/CaCDR1, Nile Red efflux, flow cytometry; 1% of 1,700 active;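 active means inhibition above the screen-wide mean plus twice its standard deviation, cut at about 32% in these data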
Active calls of the source: *; · = not tested or not shown; + = active, no number. Only some compounds are listed: those with a hit (about 1.3% of all), similar ones and a draw of the others.

SMILES	MEP2-GFP yeast	Efflux pump inh	RPL19A-GFP yeast	AGP1-GFP MLPCN	CIT2-GFP yeast	LAP4-GFP MLPCN	Cmpd fluor yeast	Mdr1 pump inh	CaCdr2 efflux inh	CaCdr1 efflux inh
COc1cccc(-c2sc3ccc(OC)cc3c2-c2ccc(OCCN3CCCC3)cc2)c1	·	73.4*	·	·	·	·	95.0	-0.3	+	0.0
C/C(=N\NC(=O)CC1(C)OCCO1)c1cccs1	102.4	6.5*	103.1	100.4	106.1	95.5	99.8	0.0	99.7	-0.1
Cc1cc(Cl)ccc1C(=O)C1CCCN(C(=O)c2snnc2C)C1 (stereo not given)	100.6	0.0	98.5	105.1	104.4	108.8	·	·	·	·
Nc1ncnc2c1ncn2[C@@H]1O[C@H](CNCc2ccccc2OCc2ccc(Cl)cc2Cl)[C@@H](O)[C@H]1O	102.1	0.1	98.9	100.5	103.4	108.7	·	·	·	·
COc1ccc(/C=C2\SC(=S)N(CCCC(=O)Nc3cccc(C(=O)O)c3)C2=O)cc1OC	93.6	7.2*	102.7	92.0	101.0	93.0	96.6	-0.3	102.2	-0.1
O=C1/C(=C\c2ccco2)SC(=S)N1c1ccc(O)cc1	108.0	0.4*	95.4	108.2	103.5	95.7	103.0	-0.1	97.7	0.0
CC(=O)Nc1ccc(S(=O)(=O)NCCc2ccccn2)cc1	94.8	-0.1	96.2	98.9	93.6	99.6	·	·	·	·
Cc1ccc(-n2nc3c(=O)n(CCCC(=O)NCCc4ccccc4)nc(C)c3c2C)cc1	104.9	0.3	103.6	103.9	97.5	97.5	·	·	·	·
COc1ccc([C@H]2[C@H](C(=O)C(C)(C)C)N3N=Cc4ccccc4C3[C@]23N=C(c2ccccc2)OC3=O)cc1 (stereo not given in full)	100.5	0.8*	97.2	92.0	90.9	100.0	120.7	0.1	129.3	0.1
CC(=O)c1c(N2CCN(Cc3ccccc3)CC2)[nH]c(-c2ccccc2)nc1=S	103.1	0.5*	100.4	104.1	104.3	114.6	133.5	1.4	103.8	1.2
O=C(NC(=S)Nc1ccc2[nH]c(=O)[nH]c2c1)c1ccccc1F	97.9	0.4	99.3	96.2	97.7	94.0	105.0	-0.2	93.0	0.1
CC(=O)c1sc(NC(=O)CCN2C(=O)c3ccccc3C2=O)nc1C	98.5	0.1	111.6	91.3	103.2	65.1	·	·	·	·
COc1ccc(NC(=O)CN(C)C(=O)/C=C/c2cn(-c3ccccc3)nc2-c2ccc(C)cc2)cc1	100.6	0.5*	106.3	99.3	102.3	96.6	91.0	-0.4	112.4	-0.1
